This passage reports inhibition results from PubChem BioAssay AID1159606 (Sanford-Burnham Center for Chemical Genomics, 2016).

By inhibition is commonly meant the drop in the measured response relative to a control, in per cent.

The structures appear in SMILES notation. The campaign covered roughly 360,000 compounds. About 7,300 (2%) were called active. The sample holds actives, similar compounds and a random draw of the others, so the mix is not that of the screen. Cut-off read from the data, not from the text of the source: active = inhibition above about 50%; inactive = the rest.

The nature of the assay: blockers of TWEAK-induced Fn14 reporter activity – luciferase reporter cells, uHTS, primary screen (AID 1159606). Conditions: TWEAK-stimulated Fn14 reporter cells, luciferase luminescence, 8 h; at 10 µM; stronger effect = higher value. In general terms: A reporter such as luciferase makes a cellular process visible.
For the compound `O=[N+]([O-])c1ccc2oc(-c3cccc(O)c3)nc2c1`, the inhibition is 5.84% (inactive).
In the case of `Cc1ccc(NC2CCCN(C(=O)CCC3(C)CC3)C2)cc1C` (centres undefined) it was -13.8% (inactive); in that of `COc1ccccc1CNc1nc(Nc2ccccc2Cl)c2sccc2n1`, 61.9% (active).
Consider `CN(C)N=Nc1ccc2nc[nH]c2c1`, for which the inhibition is -9.3% (inactive).
In the case of `Cn1ncc([N+](=O)[O-])c1C(=O)Nc1cc(Cl)ccc1Cl` it was -23.8% (inactive).
In the case of `CC(=O)OCC(C)n1c(=O)c2ccccc2n1C(C)=O` (centres undefined) it was 2.6% (inactive); in that of `O=C(Nc1nnc(COc2ccccc2)s1)Nc1ccccc1F`, 62.4% (active); in that of `COc1cccc(CNC(=O)[C@@H]2CCCN2C(=O)[C@@H]2CCCN2C(=O)c2ccccc2)c1`, 17.3% (inactive).
In the case of `Cc1ccccc1-c1csc(C(O)c2cccc(Cl)c2)n1` (centres undefined) it was -4.88% (inactive); in that of `CCOC(=O)c1c(C2CC2)csc1NC(=O)CSCc1c(C)noc1C`, -9.7% (inactive); in that of `O=C(COC(=O)c1cc(=O)[nH]c2ccccc12)NCc1cccc(Cl)c1`, -18.6% (inactive).
As to `CCOc1ccc(NS(=O)(=O)c2ccc(C(=O)NC3CCN(Cc4ccccc4)CC3)cc2)cc1`, the inhibition is 10.7% (inactive).
On to `COc1ccc(OC)c(NC(=O)c2ccc3c(c2)CCN3S(C)(=O)=O)c1`, for which the inhibition was -3.45% (inactive).
In the case of `O=C(CSc1nnc(-c2cccnc2)n1Cc1ccco1)c1ccc(Cl)c(Cl)c1` it was 62.2% (active); in that of `COc1ccc([C@H]2[C@H](C(C)=O)N3N=Cc4ccccc4C3C23C(=O)OC(C)(C)OC3=O)cc1` (some centres undefined), 10.5% (inactive); in that of `COc1ccc(Cc2nnc(SCC(=O)N(c3ccccc3)C(C)C)n(N)c2=O)cc1`, 4.78% (inactive).
Consider `Cc1ccc(C2Nc3ccccc3C(=O)N2CCN2CCNC2=O)cc1` (centres undefined), for which the inhibition was -6.92% (inactive).
In the case of `CCCCCc1c(-c2cccc(Br)c2)ncn1CCc1ccccc1OC` it was -2.04% (inactive).
Consider `COc1ccc(/C=C/c2noc(-c3ccccc3OC(C)=O)n2)cc1`, for which the inhibition was 48.5% (inactive).
`Cc1csc(NC(=O)CSc2ccc(-c3ccc(F)cc3)nn2)n1`: the inhibition is -0.16% (inactive).
In the case of `Cc1ccc(C)c2[nH]c(=O)c(CCNC(=O)CC(C)C)cc12` it was -18.2% (inactive).
In the case of `COc1ccc(C(=O)/C=C/Nc2ccccn2)cc1` it was 97.4% (active).
`N#Cc1c(-c2cccs2)nc(SCC(=O)c2ccc(Br)cc2)[nH]c1=O`: the inhibition was -12.4% (inactive).
`CC(=O)OCCN(CCCn1c(-c2ccncc2)nc2ccccc21)c1nc(-c2ccc(C)cc2)cs1`: the inhibition was 4.36% (inactive).
Turning to `Cc1ccc(OCCCC(=O)Nc2ccc(N3CCOCC3)cc2)cc1`, the inhibition was 4.69% (inactive).
`CCCCCCN1C[C@@H](O)[C@H](n2cc(COC(=O)c3ccccc3)nn2)C[C@@H]1c1ccc(Cl)cc1`: the inhibition was 11.1% (inactive).
Take `CC(=O)Nc1cccc(C(=O)OCC(=O)NCc2cc(C)c(O)c(C)c2)c1`: the inhibition was -19.2% (inactive).
In the case of `CCOc1ccc(CCNC(=O)COC(=O)C2CCN(c3ccc(C(F)(F)F)cn3)CC2)cc1OCC` it was 6.43% (inactive); in that of `Cc1ccc(C)c(N2CCN(C(=O)CCCCn3c(=O)[nH]c4ccccc4c3=O)CC2)c1`, 50.3% (active); in that of `O=[N+]([O-])c1ccc(S(=O)(=O)Nc2cccc(-c3ccc(N4CCCC4)nn3)c2)cc1`, -10.7% (inactive).
For `COc1cnc(SCc2ccc(Cl)c(Cl)c2)nc1Cl`, the inhibition is -23.9% (inactive).
In the case of `NC(=O)C1CC(=O)N(c2ccc(OCC(=O)NCc3ccccc3)cc2)C1` (centres undefined) it was 32.7% (inactive); in that of `O=C(Nc1ccc(OC(F)(F)F)cc1)c1ccc2c(c1)no[n+]2[O-]`, 60.4% (active).
As for `CC1CCCC(C)N1C(=O)COC(=O)c1ccccc1C(=O)c1ccccc1` (centres undefined), the inhibition was 3.29% (inactive).
For the compound `Cc1ccc2nc(NC(=O)C3CCN(S(=O)(=O)c4ccc5c(c4)oc(=O)n5C)CC3)sc2c1`, the inhibition was 61.3% (active).
As to `CC1(C(=O)NS(=O)(=O)c2ccc(C#N)cc2)CCN1C(=O)c1ccc(C2CCCCC2)cc1` (centres undefined), the inhibition is 24.4% (inactive).
Consider `COCc1cc(=O)[nH]c2cc(NC(=O)C(F)(F)F)c(C)cc12`, for which the inhibition was 6.5% (inactive).
With `O=C1CCC(=O)N(O)CCCCCNC(=O)CCC(=O)N(O)CCCCCNC(=O)CCC(=O)N(O)CCCCCN1`, the inhibition was -10.8% (inactive).
In the case of `COc1ccccc1C(=O)NC(=S)Nc1ccc(N2CCOCC2)cc1` it was -34.2% (inactive); in that of `CCOC(=O)N1CCN(C(=O)C2CCCN(c3ncnc4c3sc3cccc(F)c34)C2)CC1` (centres undefined), 28.8% (inactive).
Take `Cc1ccc(CS(=O)(=O)c2ncc(Cl)c(C(=O)Nc3nnc(C)s3)n2)cc1`: the inhibition was 96.5% (active).
`COc1cc(CC(=O)Nc2nc(-c3ccc(F)c(F)c3)cs2)cc(OC)c1OC`: the inhibition is 60.3% (active).
In the case of `CCc1ccc2c(c1)NC(=O)C2(C)Cc1ccc(OC(F)(F)F)cc1` (centres undefined) it was 8.25% (inactive); in that of `O=C(COC(=O)c1ccccn1)NNC(=O)c1ccc([N+](=O)[O-])cc1`, -4.89% (inactive); in that of `CSc1ncccc1C(=O)Nc1ccc(C)cn1`, 1.24% (inactive).
In the case of `O=C(CNS(=O)(=O)c1cccc(C(F)(F)F)c1)Nc1ccccc1F` it was -3.29% (inactive); in that of `O=C1c2ccccc2C2=Nc3ccccc3SC(c3ccccc3F)C12` (centres undefined), 59.2% (active).
In the case of `COC(=O)c1onc(-c2c(OC)cc(OC)cc2OC)c1C(=O)OC` it was 10.7% (inactive); in that of `CCCCC(=O)Nc1c2c(nn1-c1ccc([N+](=O)[O-])cc1)CS(=O)(=O)C2`, -8.65% (inactive).
Consider `CC(=O)Nc1ccc(NC(=O)COC(=O)c2ccccc2C(=O)c2ccccc2)cc1`, for which the inhibition is 16.1% (inactive).
With `O=C(NC1CCCC1)C1c2ccccc2OCC(=O)N1Cc1ccccc1` (centres undefined), the inhibition was 2.4% (inactive).
In the case of `CN(C)CCCNC(=O)c1cc(C(=O)Cc2ccc(Cl)cc2)c[nH]1` it was 5.27% (inactive).
In the case of `CCc1ccc(-c2nnn(Cc3nc4ccccc4s3)n2)cc1` it was -5.59% (inactive); in that of `O=C(c1[nH]ncc1-c1ccc(Cl)cc1)C1CO1` (centres undefined), 66.5% (active).
